In PubChem BioAssay (Tox21) one finds Potency and outcome data, which are given here for 13 compounds.

Experiment [1] in a line: qHTS assay for small molecules that induce genotoxicity in human embryonic kidney cells expressing luciferase-tagged ATAD5 (AID 651632). Note: nearly all actives have a fitted effect of over 15% in size. The method, boiled down:
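Cells were seeded at 2,000 per well, dosed with compound, and incubated 16 hr at 37C in 5% CO2. Luciferase activity was then quantified after a 30 min room-temperature incubation with Amplite.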

Experiment [2] is described as follows: qHTS assay for small molecules that induce genotoxicity in human embryonic kidney cells expressing luciferase-tagged ATAD5 - cell viability (AID 651634; calls by dose curve; note: nearly all actives have a fitted effect of over 25% in size; note: potency is the fitted concentration of half-maximal effect). The gist of the method: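 Cells (HEK293T, luciferase-tagged ATAD5) are seeded at 2,000 per well, dosed with compound or DMSO vehicle, and incubated 15.5 hr at 37C and 5% CO2. CellTiter-Fluor is added for 30 min before fluorescence is measured.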
For orientation: Quantitative high-throughput screening tests each substance at several concentrations.

Experiment [3] can be described thus: qHTS assay for small molecule disruptors of the mitochondrial membrane potential - cell viability (AID 720634; calls by dose curve;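 note: human HepG2 liver cancer cells; series mostly up to about 83 µM; nearly all actives have a fitted effect of over 20% in size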). The method, boiled down:
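Cytotoxicity was measured by ATP quantitation in HepG2 wells that had first been treated with compound for 1 hr and stained with m-MPI dye; CellTiter-Glo incubation was 30 min at room temperature.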

Experiment [4] can be described thus: qHTS assay to test for compound auto fluorescence at 590 nm (red) in HepG2 cells (AID 720674). The gist of the method:
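Fluorescence at 590 nm emission following 540 nm excitation was recorded from HepG2 wells one hour after compound transfer, with DMSO-only wells as vehicle and Rose Bengal sodium equivalency as the scale.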

Experiment [5] can be described thus: qHTS assay to test for compound auto fluorescence at 535 nm (green) in HepG2 cells (AID 720675).
Experiment [6] in a line: qHTS assay to test for compound auto fluorescence at 460 nm (blue) in HEK293 cell free culture (AID 720681). The method, boiled down:
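Compounds were added to cell-free DMEM with 10% FBS and fluorescence read directly. The blue channel used 405 nm excitation and 460 nm emission, with triamterene as the reference fluorophore.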

The nature of experiment [7]: qHTS assay to test for compound auto fluorescence at 535 nm (green) in HEK293 cell free culture (AID 720682). The method, boiled down:
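Compounds were pin-transferred into cell-free DMEM with 10% FBS, and green fluorescence was read at excitation 485 nm and emission 535 nm. Intensities were expressed as fluorescein-equivalent values.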

A short description of experiment [8]: qHTS assay to test for compound auto fluorescence at 590 nm (red) in HEK293 cell free culture (AID 720683). The gist of the method: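 Cell-free wells of DMEM with 10% FBS received compound, and intrinsic fluorescence was read at excitation/emission 540/590 nm. Values expressed as equivalence to Rose Bengal sodium.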
Experiment [9] can be described thus: qHTS assay to test for compound auto fluorescence at 460 nm (blue) in HepG2 cell free culture (AID 720685). The gist of the method: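 Cell-free plates of MEM plus 10% FBS received 23 nL compound or DMSO vehicle; blue-channel (405/460 nm) intensity scored against triamterene as reference fluorophore.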
Experiment [10] in a line: qHTS assay to test for compound auto fluorescence at 535 nm (green) in HepG2 cell free culture (AID 720686).
Experiment [11] in a line: qHTS assay to test for compound auto fluorescence at 460 nm (blue) in HepG2 cells (AID 720687). The method, boiled down:
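HepG2 cells in MEM with 10% FBS, attached overnight at 37 C, were exposed to compound or DMSO for 1 hr at 37 C, 5% CO2. Blue fluorescence was read at 405/460 nm, with triamterene as reference fluorophore.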

Experiment [12] is described as follows: qHTS assay to identify small molecule antagonists of the glucocorticoid receptor (GR) signaling pathway - cell viability counter screen (AID 720693). Note: nearly all actives have a fitted effect of over 55% in size.
The nature of experiment [13]: qHTS assay to identify small molecule antagonists of the thyroid receptor (TR) signaling pathway (AID 743065). Note: nearly all actives have a fitted effect of over 55% in size. Note: potency is the fitted concentration of half-maximal effect. The gist of the method: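 GH3.TRE-Luc rat pituitary cells (two TREs driving luciferase) were dosed with compound, then stimulated with 1 nM T3 (final) for 23.5 h at 37 C. ONE-Glo luminescence was the read-out, with CellTiter-Fluor fluorescence as the cytotoxicity counter-screen.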

Experiment [14] has as its system thyroid hormone receptor (rat, GH3 cells). The experiment can be described thus: qHTS assay to identify small molecule agonists of the thyroid receptor (TR) signaling pathway (AID 743066; calls by dose curve).
Experiment [15] is described as follows: qHTS assay to identify small molecule antagonists of the estrogen receptor alpha (ER-alpha) signaling pathway - cell viability counter screen (AID 743074; calls by dose curve;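 note: HEK293 cells carrying ER-alpha-UAS-bla reporter stimulated with 17beta-estradiol; nearly all actives have a fitted effect of over 45% in size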).
A short description of experiment [16]: qHTS assay to identify small molecule antagonists of the estrogen receptor alpha (ER-alpha) signaling pathway using the BG1 cell line - cell viability counter screen (AID 743081).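 Note: compound given together with 17beta-estradiol as the ER stimulus; nearly all actives have a fitted effect of over 45% in size.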 Note: potency is the fitted concentration of half-maximal effect.
A further experiment concerns the target Aromatase (Homo sapiens) (UniProt P11511). The experiment can be described thus: qHTS assay to identify aromatase inhibitors (AID 743083). Note: series mostly up to about 70 µM; nearly all actives have a fitted effect of over 55% in size.
Experiment [17] can be described thus: qHTS assay to identify aromatase inhibitors - cell viability counter screen (AID 743084).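 Note: cells stimulated with testosterone during compound exposure; nearly all actives have a fitted effect of over 55% in size.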
The target of experiment [18] is Aryl hydrocarbon receptor (Homo sapiens) (UniProt P35869). The experiment can be described thus: qHTS assay to identify small molecule that activate the aryl hydrocarbon receptor (AhR) signaling pathway (AID 743085). Note: nearly all actives have a fitted effect of over 15% in size. Note: potency is the fitted concentration of half-maximal effect. The method, boiled down:
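Luminescence (ONE-Glo) from a dioxin-responsive-element luciferase reporter in HG2L7.5c1 HepG2 cells after 24 hr compound exposure at 37C; viability measured by CellTiter-Fluor fluorescence beforehand.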

Experiment [19] in a line: qHTS assay to identify small molecule phospholipidosis (PLD) inducers (AID 1259344; active = well fitted curve in the direction sought with a large enough effect; an effect the other way counts as inactive or inconclusive). The method, boiled down:
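Image-based: LipidTOX Red pit count/intensity per well and per cell; HepG2, 24 h compound at 37 C, PFA fixation, Hoechst counterstain.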

“And” between values parts separate entries of the source, which are not always exact repeats. Equal values may be shown once. Inconclusive results are not listed. A structure can be active in one record and inactive in another. The source made the active and inactive calls. Unless noted, calls come from the whole dose curve; as a rule, active = well fitted curve in the direction sought with a large enough effect in the repeat runs; inconclusive = weak or mixed curves; inactive = no such curve, though single readings can be large; an effect the other way counts as inactive or inconclusive.

Sequence of Aromatase (Homo sapiens) (P11511 whole entry, looked up): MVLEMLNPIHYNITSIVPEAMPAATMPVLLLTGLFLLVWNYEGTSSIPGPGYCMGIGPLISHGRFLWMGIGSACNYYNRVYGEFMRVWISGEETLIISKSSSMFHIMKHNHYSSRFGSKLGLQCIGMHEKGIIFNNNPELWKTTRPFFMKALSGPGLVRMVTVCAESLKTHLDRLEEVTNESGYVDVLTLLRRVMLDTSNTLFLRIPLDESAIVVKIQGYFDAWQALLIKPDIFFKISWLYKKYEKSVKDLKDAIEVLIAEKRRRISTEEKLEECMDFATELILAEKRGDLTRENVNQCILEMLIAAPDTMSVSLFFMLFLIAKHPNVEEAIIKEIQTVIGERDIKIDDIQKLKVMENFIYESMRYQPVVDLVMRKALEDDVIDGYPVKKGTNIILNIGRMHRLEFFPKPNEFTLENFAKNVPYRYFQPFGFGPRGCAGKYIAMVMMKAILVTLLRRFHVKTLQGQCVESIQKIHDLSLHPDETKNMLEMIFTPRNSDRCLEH
Sequence of Aryl hydrocarbon receptor (Homo sapiens) (P35869 whole entry, looked up): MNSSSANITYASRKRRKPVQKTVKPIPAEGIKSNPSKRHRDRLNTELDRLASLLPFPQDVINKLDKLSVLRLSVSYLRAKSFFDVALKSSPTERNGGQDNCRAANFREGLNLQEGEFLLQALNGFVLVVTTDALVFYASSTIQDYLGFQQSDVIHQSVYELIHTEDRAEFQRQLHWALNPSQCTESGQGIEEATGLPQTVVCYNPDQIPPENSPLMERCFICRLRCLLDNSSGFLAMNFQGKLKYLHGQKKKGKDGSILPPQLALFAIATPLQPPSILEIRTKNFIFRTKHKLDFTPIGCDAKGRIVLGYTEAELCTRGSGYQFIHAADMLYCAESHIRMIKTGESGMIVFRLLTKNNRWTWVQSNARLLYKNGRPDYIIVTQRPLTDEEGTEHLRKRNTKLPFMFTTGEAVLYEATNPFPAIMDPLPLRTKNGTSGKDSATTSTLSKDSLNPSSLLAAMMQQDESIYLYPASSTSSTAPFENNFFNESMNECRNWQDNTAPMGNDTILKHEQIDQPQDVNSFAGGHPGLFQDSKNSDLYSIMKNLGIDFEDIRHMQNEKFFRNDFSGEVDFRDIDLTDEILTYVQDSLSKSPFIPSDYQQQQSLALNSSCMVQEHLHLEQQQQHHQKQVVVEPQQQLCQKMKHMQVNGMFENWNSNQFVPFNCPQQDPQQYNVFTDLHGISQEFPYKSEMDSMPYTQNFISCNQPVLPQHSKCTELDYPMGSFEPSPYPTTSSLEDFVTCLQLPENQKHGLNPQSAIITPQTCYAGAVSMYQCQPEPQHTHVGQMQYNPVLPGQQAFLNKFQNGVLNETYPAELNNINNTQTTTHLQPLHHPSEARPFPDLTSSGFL

As for `C[C@@H](Cc1ccccc1)N(C)C`, the Potency result in experiment [1], in experiment [2], in experiment [3], in experiment [5], in experiment [6] and in experiment [7] was “inactive” in each case. The Potency entry in experiment [9], in [10], in experiment [11], in experiment [12], in experiment [13] and in experiment [14] was “inactive” in each case. In addition, the Potency entry (in experiment [15]; in experiment [16]; with Aromatase (Homo sapiens); in experiment [17]; in experiment [18]; in [19]) was “inactive” in each case. Also, the compound was called inactive in experiment [4] and in [8].
Regarding `CCC(=O)O[C@]1(c2ccccc2)CCN(C)C[C@H]1C`, the Potency result in experiment [1], in [2], in experiment [3], in experiment [5], in experiment [6] and in experiment [7] was “inactive” each time. Moreover, the Potency entry in experiment [9], in experiment [10], in experiment [11], in experiment [12], in experiment [13] and in experiment [14] was “inactive” in each case. Further, the Potency entry (in [15]; in experiment [16]; in the experiment with Aromatase (Homo sapiens); in experiment [17]; in experiment [18]; in experiment [19]) was “inactive” each time. For the same compound, the compound was called inactive in [4] and in experiment [8].
`[S]=[Sb](=[S])[S][Sb](=[S])=[S]`: the Potency entry in experiment [1], in experiment [2], in [3], in experiment [5], in [6] and in experiment [7] was “inactive” throughout. Also, the Potency result in experiment [9], in experiment [11], in experiment [12], in experiment [13], in experiment [14] and in experiment [15] was “inactive” throughout. Moreover, the Potency entry (in experiment [16]; with Aromatase (Homo sapiens); in experiment [17]; in experiment [18]; in experiment [19]) was “inactive” throughout. Further, the compound was called inactive in [4] and in experiment [8].
Take `C#CC(C)(O)CC` (stereo not drawn): the Potency result in [1], in [2], in experiment [5], in experiment [6], in [7] and in [9] was “inactive” each time. For the same compound, the Potency result in experiment [10], in [11], in [12], in [13], in experiment [14] and in experiment [15] was “inactive” each time. The Potency result (in [16]; in the experiment with Aromatase (Homo sapiens); in experiment [17]; in [19]) was “inactive” throughout. Besides, the call in [4] and in experiment [8] was inactive.
As to `c1cc2c(c(NC3=NCCN3)c1)CCCC2`, the Potency result in experiment [1], in experiment [2], in [3], in experiment [5], in [6] and in [7] was “inactive” in each case. Also, the Potency entry in [9], in experiment [10], in [11], in [12], in [14] and in experiment [15] was “inactive” throughout. Further, the Potency entry (in experiment [16]; with Aromatase (Homo sapiens); in experiment [17]; in experiment [19]) was “inactive” in each case. Moreover, the result in experiment [4] and in experiment [8] was inactive.
Turning to `COC1=CC=C2[C@H]3Cc4ccc(OC)c5c4[C@@]2(CCN3C)[C@H]1O5`, the Potency entry in experiment [1], in experiment [2], in [3], in experiment [5], in experiment [6] and in [7] was “inactive” throughout. The Potency result in [9], in experiment [10], in experiment [11], in [12], in [13] and in [14] was “inactive” in each case. For the same compound, the Potency entry (in experiment [15]; in experiment [16]; in the experiment with Aromatase (Homo sapiens); in [17]; in experiment [18]; in experiment [19]) was “inactive” in each case. Also, the result in experiment [4] and in [8] was inactive.
Turning to `CNC(=O)OCC[N+](C)(C)C`, the Potency entry in [1], in experiment [2], in [3], in experiment [5], in [6] and in [7] was “inactive” throughout. In addition, the Potency result in [9], in experiment [11], in experiment [12], in [13], in experiment [15] and in [16] was “inactive” each time. For the same compound, the Potency result (with Aromatase (Homo sapiens); in [17]; in [18]; in experiment [19]) was “inactive” each time. The result in [4] and in experiment [8] was inactive.
Regarding `CCC(N)Cc1c[nH]c2ccccc12` (stereo not drawn), the Potency result in experiment [1], in experiment [2], in experiment [3], in [5], in experiment [6] and in experiment [7] was “inactive” each time. The Potency entry in [9], in [11], in [12], in experiment [13], in [14] and in experiment [15] was “inactive” throughout. The Potency result (in the experiment with Aromatase (Homo sapiens); in experiment [17]; in experiment [19]) was “inactive” each time. In addition, the outcome in experiment [4] and in [8] was inactive. Also, in experiment [18], the Potency entry is “inactive and 30.7 µM (active)”.
Regarding `O=C(C[C@@H]1NCCC[C@H]1O)Cn1cnc2cc(Br)c(Cl)cc2c1=O`, the Potency entry in [1], in experiment [2], in [3], in experiment [5], in experiment [6] and in experiment [7] was “inactive” in each case. Further, the Potency entry in experiment [9], in experiment [10], in experiment [11], in experiment [12], in [14] and in experiment [15] was “inactive” in each case. For the same compound, the Potency result (in experiment [16]; with Aromatase (Homo sapiens); in [17]; in experiment [19]) was “inactive” in each case. For the same compound, the outcome in experiment [4] and in [8] was inactive.
`CN=C1CN(O)C(c2ccccc2)=c2cc(Cl)ccc2=N1`: the Potency result in [1], in [2], in [3], in [5], in experiment [6] and in experiment [7] was “inactive” in each case. In addition, the Potency entry in [9], in experiment [10], in experiment [11], in [12], in experiment [13] and in experiment [14] was “inactive” in each case. For the same compound, the Potency result (in [15]; in [16]; in the experiment with Aromatase (Homo sapiens); in experiment [17]; in experiment [18]; in [19]) was “inactive” in each case. Further, the compound was called inactive in experiment [4] and in [8].
For `O=[N+]([O-])c1cc(I)c(O)c(I)c1`, the Potency entry in experiment [1], in experiment [5], in [6], in [7], in [9] and in experiment [10] was “inactive” in each case. Also, the Potency result (in experiment [11]; with Aromatase (Homo sapiens); in experiment [17]; in experiment [18]; in [19]) was “inactive” in each case. Further, the Potency in experiment [2] is 23.7 µM (active); in experiment [13], 21.1 µM (active); in [16], 10.6 µM (active). The call in experiment [4] and in experiment [8] was inactive.
With `CCC1(CC)C(=O)NC(=O)N(C)C1=O`, the Potency result in [1], in experiment [2], in experiment [3], in experiment [5], in experiment [6] and in experiment [7] was “inactive” throughout. The Potency result in [9], in [10], in [11], in experiment [12], in [13] and in [14] was “inactive” each time. Besides, the Potency entry (in experiment [15]; in experiment [16]; in the experiment with Aromatase (Homo sapiens); in [17]; in [18]; in [19]) was “inactive” in each case. For the same compound, the outcome in [4] and in [8] was inactive.
With `CN(C)CCCCCCN(C)C`, the Potency result in [2], in experiment [3], in [5], in experiment [6], in [7] and in [9] was “inactive” in each case. Also, the Potency result in [10], in experiment [11], in experiment [12], in experiment [13], in [14] and in [15] was “inactive” each time. The Potency entry (in experiment [16]; with Aromatase (Homo sapiens); in experiment [17]; in experiment [18]) was “inactive” in each case. Moreover, the compound was called inactive in [4] and in experiment [8].
